# Assay outcomes deposited in PubChem by several laboratories.
# Efa HMGR inh: inhibitors of class II HMG-CoA reductase from Enterococcus faecalis; 0.41% of 190,000 active; purified E. faecalis HMGR, NADPH absorbance 340 nm kinetic; inhibition, % at 10 µM;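 active = inhibition above a set limit, the median over all tested compounds plus 3 SD, cut at about 9.5% in these data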;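 also: enzyme runs in reverse so mevalonate oxidation gives rising NADPH absorbance; 0% = complete reaction with DMSO and 100% = background rate lacking mevalonate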
# Autophagy HCS: autophagy modulation, high-content screen; MEF GFP-LC3 puncta imaging; test concentration mostly 10 µM; 0.98% of 190,000 active; calls only at 10 µM (by protocol);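 active = percentage of spot-positive cells more than 3 SD above its plate mean, without a fluorescence outlier flag or 80% toxicity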;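 also: spot-positive cell cutoff set from DMSO-treated cells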
# Insulin prom inh: TRM-6 insulin promoter activity inhibition; TRM-6 cells (human fetal islet line), insulin promoter-eGFP reporter, imaging; reporter expression induced with tamoxifen; inhibition, % at 2 µM; 0.9% of 130,000 active; AID 1273;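 active = inhibition above the mean plus 3 SD, with well images judged a real hit on visual review, cut at about 60% in these data, passing the limit was not always enough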
# Insulin prom up: MIN6 insulin promoter up-regulation; z-score at 5 µM; 0.3% of 190,000 active; MIN6 insulin promoter-GFP reporter, high-content imaging; stronger effect = higher value;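 active = z-score above 3 at 5 µM with at least 500 cells counted in the well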
# * = called active by the depositor; i = inactive; x = not tested or not shown; + = active, no number. Only some compounds are listed: those with a hit (about 1.9% of all), similar ones and a draw of the others.
SMILES,Efa HMGR inh,Autophagy HCS,Insulin prom inh,Insulin prom up
CC(=O)NC(c1ccc(Cl)cc1)c1c(O)ccc2ccc(O)cc12 (configuration not stated),2,i,x,11*
COc1ccccc1-c1nc(-c2ccncc2)no1,-4,i,18,-0.2
CCOC(=O)N1CCC2(CC1)NCCc1c2[nH]c2ccccc12,x,x,x,-0.13
O=C1OC(C(=O)Nc2ccccc2)Cc2ccccc21 (configuration not stated),2,i,-78,0.11
COc1ccc(C2CC(c3cccs3)=NN2c2ccc(C=O)cc2)cc1 (configuration not stated),-2,+,-68,-0.6
C(=N\NC1=Nc2cccc3cccc1c23)/c1ccccc1,-8,i,-34,0.59
Cc1ccnc(N/N=C/c2ccccc2)n1,-1,i,x,0.2
Cc1cc(C)cc(NC(=O)N2CCCC2C(=O)Nc2ccc(-n3cnnn3)c(C)c2)c1 (configuration not stated),-8,i,-53,0
O=C1C2C3c4ccccc4C(c4ccccc43)C2C(=O)N1c1ccncc1 (configuration not stated),1,+,x,-0.06
C=CCn1c(SCC(=O)c2[nH]c(C)c(C(=O)OCC)c2C)nc2scc(-c3ccc(OC)c(OC)c3)c2c1=O,-11,i,25,-1.1
CCCN(CC1CC1)C(=S)Nc1ccccc1F,-1,i,x,x
Clc1ccc(/C=N/NC2=Nc3cccc4cccc2c34)cc1,-1,+,x,2.3
CCOc1cccc(C(=O)Nc2cccc(-c3nnc(-c4ccc(C)cc4)o3)c2)c1,-1,+,-28,-0.1
Cc1ccc2cc(CN(CCN3CCOCC3)Cc3nnnn3Cc3ccco3)c(=O)[nH]c2c1C,-1,+,x,x
Cc1ccc(N2C(=O)c3cccc4c(Oc5ccccc5[N+](=O)[O-])ccc(c34)C2=O)c(C)c1,-5,i,0,1.4
COc1cccc(/C=N\NC(=O)c2ccc(Cn3cc(Br)c([N+](=O)[O-])n3)o2)c1O,-3,i,27,x
Cc1cc(NC(=O)C2CCCN2C(=O)Nc2c(C)cccc2C)ccc1-n1cnnn1 (configuration not stated),12*,i,10,0.19
O=C(NC1(C(F)(F)F)C(=O)Nc2c1c(=O)[nH]c(=O)n2-c1ccccc1)c1ccncc1 (configuration not stated),x,i,-19,x
COc1cc(SC#N)ccc1N=Cc1c(C)[nH]n(-c2ccc(Cl)cc2)c1=O,1,+,-9,-2.3
CCc1cccc(C)c1NC(=O)CO/N=C(\N)CC(=O)NC1CCCCC1,11*,i,-73,0.92
O=C(NCC1CCCO1)c1c(O)c2cccc3c2n(c1=O)CCC3 (configuration not stated),-4,i,71*,-0.27
COC(=O)C1=C2SC(C)C(=O)N2C(N)=C(C#N)C1c1ccc(OC)c(OC)c1 (configuration not stated),-2,i,82*,0.79
Cc1nnc(SCC(=O)N2CCN(c3ccccc3)CC2)n(N)c1=O,7,i,31,x
COCCn1c(SCC(=O)c2ccc(F)cc2)nnc1C(C)C,0,+,x,0.23
O=C(CSc1nc2ccccc2c(=O)n1CCCN1CCOCC1)c1c[nH]c2ccccc12,-3,+,x,x
SMILES,Efa HMGR inh,Autophagy HCS,Insulin prom inh,Insulin prom up
Cc1c(NS(=O)(=O)c2ccccc2)c(=O)n(-c2ccccc2)n1C,1,i,22,0.06
CC(Nc1nc(N2CCCCC2)nc2ccccc12)c1ccccc1 (configuration not stated),-5,i,-71,2
COc1ccc2[nH]cc(CCn3ccc(=O)c(C)c3C)c2c1,-3,i,x,-1.4
Oc1c(C(Nc2ccccn2)c2cccnc2)cc(Cl)c2cccnc12 (configuration not stated),0,+,27,-0.41
O=C(Nc1ccccc1N1CCOCC1)c1cccc(NS(=O)(=O)c2ccc(F)c(F)c2)c1,5,i,x,-0.61
O=C(O)/C(=C\c1cccs1)c1ccccc1,12*,i,x,0.1
O=C(NCC1CCCO1)/C(=C\c1cccc([N+](=O)[O-])c1)NC(=O)c1ccccc1 (configuration not stated),-4,i,41,-0.19
Cc1cc(C)c2c3c(sc2n1)C(=O)N(c1ccccc1)CC(=O)N3,x,x,x,-0.42
Cc1ccc(NC(=O)CN(C)CC(=O)Nc2ccccc2Oc2ccccc2)cc1,3,+,x,-0.36
CCOc1ccc(C)cc1-n1nc2ccccc2n1,4,i,26,-0.65
CC(=O)CSc1nc2cc3c(cc2cc1C#N)OCCO3,11*,i,-346,0.18
O=C(O[C@@H]1Cc2c(O)cc(O)cc2O[C@@H]1c1cc(O)c(O)c(O)c1)c1cc(O)c(O)c(O)c1,14*,x,x,-0.11
O=C(O)[C@@H]1Cc2ccccc2N1,x,x,x,-0.07
O=c1oc(-c2cccs2)nc2sc3c(c12)CCC3,4,i,-15,-0.55
COc1cc(C2Nc3cccc4cccc(c34)N2)cc(OC)c1O,-4,+,14,x
Cc1ccc(C(C(=O)NCc2ccco2)N(C(=O)CNC(=O)c2cccs2)c2c(C)cc(C)cc2C)cc1 (configuration not stated),-4,+,46,0.63
CCOC(=O)C(C)Sc1nc(=O)n2cccc(C)c2n1 (configuration not stated),-4,i,x,-0.34
CCOC(=O)C1=C(C)NC(C)=C(C(=O)OCC)C1c1sccc1C,1,i,x,-0.39
Cc1ccc2nc(N3CCN(Cc4nnnn4C4CCCC4)CC3)c(C#N)cc2c1,-3,i,100*,x
CCN(CC)c1nc2ccccc2nc1C(C#N)C(=O)NCCCOC (configuration not stated),-3,i,x,0.24
CCOC(=O)c1c(NC(=O)CN2CCOCC2)sc(C(=O)NC)c1C,0,i,7,0.16
Cc1ccc(C)c(N=Cc2ccc(-c3ccc([N+](=O)[O-])cc3)o2)c1,16*,i,-6,-0.52
CC1(C(=O)Nc2ccccc2)Cc2ccccc2C(=O)O1 (configuration not stated),-5,+,x,0.01
COc1ccc(CN(C(=O)COc2ccccc2)c2ccccc2C(=O)O)cc1,x,x,x,-0.94
CCOC(=O)c1csc(NC(=O)c2cc(=O)c3ccccc3o2)n1,-2,i,x,-0.3
SMILES,Efa HMGR inh,Autophagy HCS,Insulin prom inh,Insulin prom up
O=C(CN1C(=O)NC2(CCCCC2)C1=O)NCc1cccs1,-2,i,-40,0.27
O=C(CN1C(=O)S/C(=C\C=C\c2ccccc2)C1=O)Nc1ccccc1C(=O)O,x,x,x,-0.29
CCCN1C/C(=C/c2cccc([N+](=O)[O-])c2)C(=O)/C(=C/c2cccc([N+](=O)[O-])c2)C1,-3,+,x,-1.8
COc1ccc(OC)c(S(=O)(=O)N2CCN(c3ccccn3)CC2)c1,-4,i,74*,0.63
Cc1ccccc1CSc1nnc(-c2cnccn2)n1C,x,x,x,0.55
CCCCCCn1c(CN2CCN(CCO)CC2)nc2c1c(=O)n(C)c(=O)n2C,-6,i,100*,1.3
O=C(Nc1ccc(N2CCCC2)c(Cl)c1)c1ccc2c(c1)OCCO2,9.6*,i,73,x
CCCCCn1c(CN2CC(C)OC(C)C2)nc2c1c(=O)n(C)c(=O)n2C (configuration not stated),x,i,10,-0.36
COc1ccc2nc(C)c3cc(C)oc3c2c1,-3,i,90*,0.37
O=C(Cc1ccc(Cl)cc1)Nc1ccc(CN2CCCCC2)cc1,x,x,x,-0.94
c1ccc(NCc2nc(-c3ccccc3)no2)cc1,-2,i,80*,0.9
CN1/C(=C\C=C2/C(=O)Oc3ccccc3C2=O)C(C)(C)c2ccccc21,-3,+,-223,x
